Data from PubChem BioAssay (NCATS).
Several values for one entry are separate records, joined by “and”; a condition that tells them apart may be missing. Equal entries are not always repeated. Inconclusive results are not listed. Entries that show only a call come without a potency. Values without a mark were called inactive. Activity calls are given as the source filed them. Unless noted, calls follow the shape of the dose curve; as a rule, active = well fitted curve in the direction sought with a large enough effect; inconclusive = small, poorly fitted or top-dose-only effect, or another doubt; inactive = no such curve, though single readings can be large; an effect the other way counts as inactive or inconclusive.

Legend:
[1] = A High-Content qHTS Against Drug Library for the Identification of Small Molecules that Inhibit DYT1 Early Onset Primary Dystonia-Associated Cell Pathology (AID 1645839; calls by dose curve; also: series mostly up to about 46 µM)
In short: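 Flp-In T-REx 293 cells with tetracycline-inducible EGFP-delE hTOR1A (WT EGFP-hTOR1A as reference), 800 cells/well; compound added with tetracycline, 48 h at 37 C. Fixed, permeabilized cells imaged; %pathology (punctate TorsinA) primary, cell count counterscreen.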

[2] = target: Cytochrome P450 2D6 (Homo sapiens) (UniProt P10635); assay: Cytochrome P450 family 2 subfamily D member 6 (CYP2D6) small molecule antagonists: luciferase biochemical (cell-free) qHTS assay (AID 1645840; active = well fitted curve in the direction sought with a large enough effect in the repeat runs; an effect the other way counts as inactive or inconclusive; also: nearly all actives have a fitted effect of over 55% in size; also: potency is read from the fitted curve at half-maximal effect)
Cytochrome P450 2D6 (Homo sapiens), sequence (P10635 whole entry, looked up): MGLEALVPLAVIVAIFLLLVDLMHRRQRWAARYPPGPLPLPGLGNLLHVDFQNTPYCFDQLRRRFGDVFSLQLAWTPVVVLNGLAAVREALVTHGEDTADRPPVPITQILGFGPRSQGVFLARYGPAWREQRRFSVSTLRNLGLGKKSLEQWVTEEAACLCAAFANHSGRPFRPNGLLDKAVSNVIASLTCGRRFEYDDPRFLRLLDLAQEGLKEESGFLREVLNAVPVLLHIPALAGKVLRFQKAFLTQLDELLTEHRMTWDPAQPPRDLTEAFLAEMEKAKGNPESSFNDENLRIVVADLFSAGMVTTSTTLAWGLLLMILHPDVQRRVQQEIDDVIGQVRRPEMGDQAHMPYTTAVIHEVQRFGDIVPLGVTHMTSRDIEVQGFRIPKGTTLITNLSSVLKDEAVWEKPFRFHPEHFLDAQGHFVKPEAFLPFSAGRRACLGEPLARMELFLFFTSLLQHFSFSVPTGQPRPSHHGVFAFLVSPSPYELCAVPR
In short: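 P450-Glo luminescent screen: recombinant CYP2D6 enzyme–proluciferin substrate mix preincubated with compound 10 min at room temperature, then NADPH regeneration added for 1 h at room temperature. Detection reagent added for 20 min; luciferin light read as relative luminescence units.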

[3] = target: Cytochrome P450 2C9 (Homo sapiens) (UniProt P11712); assay: Cytochrome P450 family 2 subfamily C member 9 (CYP2C9) small molecule antagonists: luciferase biochemical (cell-free) qHTS assay (AID 1645842; active = well fitted curve in the direction sought with a large enough effect in the repeat runs; an effect the other way counts as inactive or inconclusive; also: nearly all actives have a fitted effect of over 55% in size; also: potency is read from the fitted curve at half-maximal effect)
Cytochrome P450 2C9 (Homo sapiens), sequence (P11712 whole entry, looked up): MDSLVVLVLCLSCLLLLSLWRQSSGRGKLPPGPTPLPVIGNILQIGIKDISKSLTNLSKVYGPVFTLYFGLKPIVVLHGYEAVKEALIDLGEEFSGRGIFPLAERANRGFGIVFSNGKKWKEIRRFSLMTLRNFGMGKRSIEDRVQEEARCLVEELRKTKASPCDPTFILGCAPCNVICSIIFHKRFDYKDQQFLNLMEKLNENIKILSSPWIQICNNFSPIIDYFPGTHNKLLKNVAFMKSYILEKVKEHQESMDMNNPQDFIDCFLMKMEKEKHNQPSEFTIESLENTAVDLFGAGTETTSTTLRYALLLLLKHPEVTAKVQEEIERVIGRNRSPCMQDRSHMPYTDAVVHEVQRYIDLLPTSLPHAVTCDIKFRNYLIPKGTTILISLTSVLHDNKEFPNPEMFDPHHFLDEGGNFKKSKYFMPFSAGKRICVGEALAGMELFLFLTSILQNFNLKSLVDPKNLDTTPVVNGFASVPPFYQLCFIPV
In short: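 Luminescence, after 20 min with luciferin detection reagent, reflected CYP2C9 turnover during a 1 h NADPH-driven reaction at 37C. Enzyme-substrate mix contained 0.4% bovine serum albumin and was preincubated with compound 10 min at room temperature.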

Papain (Carica papaya) = Papain (Carica papaya) (UniProt P00784); assay: Primary qHTS assay for inhibitors of the protease papain (AID 1645873);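 also: papain turnover of Z-FR-AMC read as the AMC fluorescence gain over 10 min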; also: potency is read from the fitted curve at half-maximal effect
Papain (Carica papaya), sequence (P00784 whole entry, looked up): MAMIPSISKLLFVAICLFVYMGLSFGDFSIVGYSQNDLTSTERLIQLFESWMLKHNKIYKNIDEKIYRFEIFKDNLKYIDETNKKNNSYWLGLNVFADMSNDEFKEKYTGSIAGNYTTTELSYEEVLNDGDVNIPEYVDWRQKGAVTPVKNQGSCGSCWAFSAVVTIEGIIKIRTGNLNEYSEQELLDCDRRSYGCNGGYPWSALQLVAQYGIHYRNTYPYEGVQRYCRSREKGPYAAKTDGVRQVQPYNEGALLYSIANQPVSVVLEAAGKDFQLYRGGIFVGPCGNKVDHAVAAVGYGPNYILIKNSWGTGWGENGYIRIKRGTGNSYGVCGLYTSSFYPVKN

[4] = Primary qHTS for small molecule stabilizers of the endoplasmic reticulum resident proteome: Secreted ER Calcium Modulated Protein (SERCaMP) assay (AID 1508630)
In short: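 GLuc-SERCaMP-expressing SH-SY5Y cells, pretreated 16 h with compound, are challenged with thapsigargin to empty ER calcium stores; after 4 h, coelenterazine is added directly to the medium and luminescence is imaged.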

[5] = Primary qHTS for inhibitors of nuclear receptor binding SET domain protein 2 (NSD2) in an isogenic RCH-ACV NSD2 p.E1099K mutant (9B) (AID 1645876); also: nearly all actives have a fitted effect of over 70% in size; also: potency is read from the fitted curve at half-maximal effect
[6] = target: Cytochrome P450 3A4 (Homo sapiens) (UniProt P08684); assay: Cytochrome P450 family 3 subfamily A member 4 (CYP3A4) small molecule antagonists: luciferase qHTS assay (AID 1645841; active = well fitted curve in the direction sought with a large enough effect in the repeat runs; an effect the other way counts as inactive or inconclusive; also: nearly all actives have a fitted effect of over 45% in size)
Cytochrome P450 3A4 (Homo sapiens), sequence (P08684 whole entry, looked up): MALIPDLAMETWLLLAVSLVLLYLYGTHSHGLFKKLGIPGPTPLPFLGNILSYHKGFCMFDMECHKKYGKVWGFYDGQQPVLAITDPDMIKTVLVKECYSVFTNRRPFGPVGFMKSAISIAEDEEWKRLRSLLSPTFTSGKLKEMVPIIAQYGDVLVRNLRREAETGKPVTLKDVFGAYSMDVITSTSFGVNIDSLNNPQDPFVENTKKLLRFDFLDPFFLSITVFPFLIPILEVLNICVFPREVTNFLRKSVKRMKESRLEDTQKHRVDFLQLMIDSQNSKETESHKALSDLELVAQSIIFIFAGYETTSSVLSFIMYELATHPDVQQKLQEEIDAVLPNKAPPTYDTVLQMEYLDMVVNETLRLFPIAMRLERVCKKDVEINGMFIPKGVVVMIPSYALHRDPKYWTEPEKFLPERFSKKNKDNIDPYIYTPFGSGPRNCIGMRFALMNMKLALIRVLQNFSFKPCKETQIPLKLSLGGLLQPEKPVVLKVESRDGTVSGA
In short: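 P450-Glo CYP3A4 enzyme with proluciferin substrate preincubated 10 min with compound at room temperature, then NADPH regeneration 1 h. Luciferin detection reagent added for 20 min; luminescence recorded. Ketoconazole positive control.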

SMILES | Potency [1] | Potency [2] | Potency [3] | Potency (Papain (Carica papaya)) | Potency [4] | Potency [5] | outcome [6]
Cc1cccc(C)c1NC(=O)C(C)N (stereo not drawn) | inactive | inactive | inactive | inactive |  |  | 
Nc1nc(N)c2nc(-c3ccccc3)c(N)nc2n1 | inactive |  |  | 1.12 µM (active) | inactive | 7.5 µM (active) | 
CCN(CC)CC(=O)Nc1c(C)cccc1C | inactive |  |  | inactive | inactive | inactive | 
CCCOc1ccccc1-c1nc2n[nH]nc2c(=O)[nH]1 | inactive | inactive | inactive | inactive |  |  | 
c1cnc(N2CCN(Cc3ccc4c(c3)OCO4)CC2)nc1 | inactive | 0.871 µM (active) | 11 µM (active) | inactive |  | inactive | 
CC(C(=O)O)c1ccc(CC2CCCC2=O)cc1 (stereo not drawn) | inactive | inactive | inactive | inactive |  | inactive | inactive
C[C@]12CC[C@@H]3c4ccc(O)cc4C[C@@H](CCCCCCCCCS(=O)CCCC(F)(F)C(F)(F)F)[C@H]3[C@@H]1CC[C@@H]2O (stereo partly drawn) |  | inactive | 1.38 µM (active) | inactive | inactive | inactive | 
CN1C(=O)CC[C@H]1c1cccnc1 | inactive | inactive | inactive | inactive |  | inactive | 
CCCN(CCC)CCc1cccc2c1CC(=O)N2 | inactive | 2.75 µM (active) | inactive | inactive |  | inactive | 
CC1=NS(=O)(=O)c2cc(Cl)ccc2N1 | inactive | inactive | inactive | inactive |  | inactive | 
CC(C)COCC(CN(Cc1ccccc1)c1ccccc1)N1CCCC1 (stereo not drawn) |  | 0.0347 µM (active) |  | inactive | inactive | 2.99 µM (active) and 16.6 µM (active) | 
NC1=NCC2c3ccccc3Cc3ccccc3N12 (stereo not drawn) | inactive | 1.55 µM (active) | inactive | inactive |  |  | 
COc1cc(Cc2cnc(N)nc2N)cc(OC)c1OC | inactive | inactive | inactive |  |  |  | 
CC(C)(C)c1ccc(C(=O)CCCN2CCC(OC(c3ccccc3)c3ccccc3)CC2)cc1 |  |  |  | inactive | inactive | 11.9 µM (active) | 
Cc1ccc(Cl)c(Nc2ccccc2C(=O)O)c1Cl |  | inactive |  |  | inactive |  | 
O=C(O)CCCCCCCC(=O)O | inactive | inactive | inactive | inactive |  | inactive | 
